Laboratory results: PubChem BioAssay (NCI)
This is part of a sample that, as a whole, favours compounds with a hit. Of some 83,000 tested, about 20% had one in any assay.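 Percent growth is the endpoint: 0 to 100 indicates growth inhibition (40 means 60% inhibition), 0 means no net growth, and negative values indicate cell death.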 The source made the active and inactive calls. The calls were made as follows: active = growth percent below 10; inactive = the rest.

Key:
Assay in all cases: NCI-60 one-dose screen, 48 h (100 = growth as untreated, 0 = no growth, -100 = all killed)
HCT-15 colon = conditions: 10 µM unless noted
HT29 colon = conditions: 10 µM unless noted
SNB-75 CNS = conditions: 10 µM unless noted
SNB-19 CNS = conditions: 10 µM unless noted
U251 CNS = conditions: 10 µM unless noted
PC-3 prostate = conditions: 10 µM unless noted
SK-MEL-5 melanoma = conditions: 10 µM unless noted
LOX IMVI melanoma = conditions: 10 µM unless noted
SK-MEL-28 melanoma = conditions: 10 µM unless noted
SK-MEL-2 melanoma = conditions: 10 µM unless noted
EKVX NSCLC = conditions: 10 µM unless noted
SN12C renal = conditions: 10 µM unless noted
UO-31 renal = conditions: 10 µM unless noted
ACHN renal = conditions: 10 µM unless noted
CAKI-1 renal = conditions: 10 µM
A498 renal = conditions: 10 µM unless noted
MOLT-4 leukemia = conditions: 10 µM unless noted
CCRF-CEM leukemia = conditions: 10 µM unless noted
UACC-62 melanoma = conditions: 10 µM unless noted
TK-10 renal = conditions: 10 µM unless noted

Measured: growth

O=C1c2ccccc2OC=C(c2ccccc2)N1CCCCNc1ccc(F)cc1
inactive: HCT-15 colon 90.3% | HT29 colon 76.9% | SNB-75 CNS 90.7% | SNB-19 CNS 87.3% | U251 CNS 81.8% | PC-3 prostate 47.2% | SK-MEL-5 melanoma 94.3% | LOX IMVI melanoma 86.1% | SK-MEL-28 melanoma 104% | SK-MEL-2 melanoma 89.2% | EKVX NSCLC 96.8% | SN12C renal 77.4% | UO-31 renal 53.5% | ACHN renal 97.5% | CAKI-1 renal 85.8% | A498 renal 98.3% | MOLT-4 leukemia 48.4%

Nc1ncnc2c1c(-c1ccc(Oc3ccccc3)cc1)nn2C[C@@H]1SSC[C@H]1O
inactive: HCT-15 colon 70.4% | HT29 colon 13.2% | SNB-19 CNS 40.6% | U251 CNS 26.5% | PC-3 prostate 55.7% | LOX IMVI melanoma 10.7% | SK-MEL-28 melanoma 31.4% | EKVX NSCLC 33.2% | SN12C renal 23.3% | ACHN renal 11.6% | CCRF-CEM leukemia 32.9%
active: SNB-75 CNS 2.29% | SK-MEL-5 melanoma -59.6% | SK-MEL-2 melanoma -14.4% | UO-31 renal 0.587% | A498 renal -5.51% | MOLT-4 leukemia 0.449%

COc1ccc(-c2nn(-c3ccc(NC(=O)c4cc(Cl)cc(Cl)c4)cc3)cc2-c2ccncc2)cc1Cl
inactive: HCT-15 colon 21.7% | SNB-75 CNS 72.4% | SNB-19 CNS 82.8% | U251 CNS 39.2% | PC-3 prostate 47.9% | SK-MEL-5 melanoma 54.8% | LOX IMVI melanoma 22.9% | SK-MEL-28 melanoma 75.1% | SK-MEL-2 melanoma 49.9% | EKVX NSCLC 74.6% | SN12C renal 85% | UO-31 renal 25% | ACHN renal 63.6% | A498 renal 50.9% | CCRF-CEM leukemia 54.8% | MOLT-4 leukemia 18.9%
active: HT29 colon 8.22% | CAKI-1 renal 7.27%

O=C(CSc1nnc(-c2cc3c([nH]c4ccccc43)c(-c3cccc(O)c3)n2)n1-c1ccccc1)c1ccccc1
inactive: HCT-15 colon 46.3% | HT29 colon 64.9% | SNB-75 CNS 45.8% | SNB-19 CNS 84.2% | U251 CNS 32.9% | PC-3 prostate 40.2% | SK-MEL-5 melanoma 33.2% | LOX IMVI melanoma 11.2% | SK-MEL-28 melanoma 71.5% | SK-MEL-2 melanoma 65.7% | EKVX NSCLC 69.3% | SN12C renal 67.7% | UO-31 renal 63.4% | ACHN renal 40.3% | CAKI-1 renal 45.5% | A498 renal 67% | CCRF-CEM leukemia 30.9% | MOLT-4 leukemia 41.7%

COc1ccc(-c2[nH]c3ccccc3c2/C=C(\C#N)S(=O)(=O)c2ccccc2)cc1
inactive: HCT-15 colon 24.6% | HT29 colon 12.6% | SNB-75 CNS 33.1% | SNB-19 CNS 30.3% | U251 CNS 24.2% | PC-3 prostate 30.9% | SK-MEL-5 melanoma 12.5% | UACC-62 melanoma 22.6% | LOX IMVI melanoma 28.5% | SK-MEL-28 melanoma 54.2% | SK-MEL-2 melanoma 76.5% | EKVX NSCLC 14.1% | SN12C renal 42.2% | TK-10 renal 91.7% | ACHN renal 51%
active: CAKI-1 renal -14.3% | A498 renal 2.31% | CCRF-CEM leukemia 8.07% | MOLT-4 leukemia 6.08%

CCCCN(CCCC)c1ccc(C(=N)c2ccc(N(C)C)cc2)cc1
active: HCT-15 colon -58.7% | HT29 colon -50.8% | SNB-75 CNS -46.6% | SNB-19 CNS 6.19% | U251 CNS -17% | PC-3 prostate -14.7% | SK-MEL-5 melanoma -99.8% | UACC-62 melanoma -71.9% | LOX IMVI melanoma -95.9% | SK-MEL-28 melanoma -70.1% | SK-MEL-2 melanoma -69.6% | EKVX NSCLC -11.9% | SN12C renal -30% | TK-10 renal -5.56% | ACHN renal -2.72% | CAKI-1 renal -28.9% | A498 renal 9.81% | CCRF-CEM leukemia 1.04% | MOLT-4 leukemia 1.79%

CC(CCC(=O)O)[C@H]1CCC2C3C(=O)C[C@@H]4CC(=O)CC[C@]4(C)C3CC(=O)[C@@]21C (some centres undefined)
inactive: HCT-15 colon 105% | HT29 colon 117% | SNB-75 CNS 110% | SNB-19 CNS 101% | U251 CNS 95% | PC-3 prostate 92.8% | SK-MEL-5 melanoma 105% | LOX IMVI melanoma 92.5% | SK-MEL-28 melanoma 119% | SK-MEL-2 melanoma 128% | EKVX NSCLC 93.6% | SN12C renal 93.2% | UO-31 renal 83.8% | TK-10 renal 116% | CAKI-1 renal 84.7% | A498 renal 88% | CCRF-CEM leukemia 103% | MOLT-4 leukemia 96.7%

N#CC1=C(N)Oc2c(ccc3ccccc23)C1c1cc(=O)oc2ccc(Cl)cc12 (centres undefined)
inactive: HCT-15 colon 25.8% | SNB-75 CNS 20.2% | SNB-19 CNS 33.4% | U251 CNS 24.4% | PC-3 prostate 18.2% | SK-MEL-5 melanoma 28.3% | LOX IMVI melanoma 42% | SK-MEL-28 melanoma 62.9% | SK-MEL-2 melanoma 43.6% | EKVX NSCLC 44.5% | SN12C renal 47.5% | UO-31 renal 50.9% | TK-10 renal 71.4% | ACHN renal 50.8% | A498 renal 23.4% | CCRF-CEM leukemia 18.6% | MOLT-4 leukemia 20.8%
active: HT29 colon 6.85%

CC(=O)Cc1cccnc1
inactive: HCT-15 colon 107% | HT29 colon 106% | SNB-75 CNS 104% | SNB-19 CNS 98.8% | U251 CNS 98.6% | PC-3 prostate 94.3% | SK-MEL-5 melanoma 101% | LOX IMVI melanoma 99.9% | SK-MEL-28 melanoma 113% | SK-MEL-2 melanoma 116% | EKVX NSCLC 105% | SN12C renal 98.9% | UO-31 renal 89.8% | TK-10 renal 95.5% | A498 renal 85.4% | CCRF-CEM leukemia 88.5% | MOLT-4 leukemia 93.7%

COc1ccc(C2=NN(C(=O)COc3ccc(Cl)cc3)C(O)(c3cc(F)c(Cl)cc3Cl)C2)cc1 (centres undefined)
inactive: HCT-15 colon 98.6% | HT29 colon 99.4% | SNB-75 CNS 88.2% | SNB-19 CNS 94.7% | U251 CNS 104% | SK-MEL-5 melanoma 114% | UACC-62 melanoma 111% | LOX IMVI melanoma 83.8% | SK-MEL-28 melanoma 103% | SK-MEL-2 melanoma 99.2% | EKVX NSCLC 80.5% | SN12C renal 119% | UO-31 renal 74.7% | TK-10 renal 89.5% | ACHN renal 104% | A498 renal 95.3% | MOLT-4 leukemia 77.3%
active: CCRF-CEM leukemia 7.54%

COc1cc(-c2nc(SCC(=O)Nc3ccc(C(C)=O)cc3)[nH]c(=O)c2C#N)cc(OC)c1OC
inactive: HCT-15 colon 40.2% | SNB-75 CNS 38.3% | SNB-19 CNS 58.2% | U251 CNS 16% | PC-3 prostate 18% | SK-MEL-5 melanoma 15.2% | LOX IMVI melanoma 18.5% | SK-MEL-28 melanoma 57.8% | SK-MEL-2 melanoma 35.9% | EKVX NSCLC 33.8% | SN12C renal 29.5% | UO-31 renal 49.3% | ACHN renal 41.6% | CAKI-1 renal 61.5% | A498 renal 18.5%
active: HT29 colon 6.82% | CCRF-CEM leukemia -11.9% | MOLT-4 leukemia 3.84%

Nn1c(SCC(=O)Nc2cc(Cl)c(Cl)cc2Cl)nnc1-c1cc(F)c(Cl)cc1Cl
inactive: HCT-15 colon 150% | HT29 colon 110% | SNB-75 CNS 106% | SNB-19 CNS 102% | U251 CNS 114% | PC-3 prostate 97.8% | SK-MEL-5 melanoma 78.4% | LOX IMVI melanoma 129% | SK-MEL-28 melanoma 135% | SK-MEL-2 melanoma 87.3% | EKVX NSCLC 66.5% | SN12C renal 151% | UO-31 renal 65.2% | TK-10 renal 123% | ACHN renal 210% | A498 renal 115% | CCRF-CEM leukemia 125% | MOLT-4 leukemia 84.8%

O=C(O)c1ccccc1C(=O)c1ccc(I)cc1
inactive: HCT-15 colon 100% | HT29 colon 90% | SNB-75 CNS 98.1% | SNB-19 CNS 110% | U251 CNS 102% | PC-3 prostate 91.2% | SK-MEL-5 melanoma 102% | LOX IMVI melanoma 91% | SK-MEL-28 melanoma 107% | SK-MEL-2 melanoma 91.2% | EKVX NSCLC 97.5% | SN12C renal 104% | UO-31 renal 99.4% | TK-10 renal 95.6% | ACHN renal 104% | A498 renal 115% | CCRF-CEM leukemia 99.9% | MOLT-4 leukemia 94.3%

CCc1cccc(-c2ccccc2)c1
inactive: HCT-15 colon 103% | HT29 colon 114% | SNB-75 CNS 105% | SNB-19 CNS 107% | U251 CNS 106% | PC-3 prostate 99% | SK-MEL-5 melanoma 111% | LOX IMVI melanoma 109% | SK-MEL-28 melanoma 120% | SK-MEL-2 melanoma 116% | EKVX NSCLC 102% | SN12C renal 99.5% | UO-31 renal 87.8% | TK-10 renal 106% | ACHN renal 108% | MOLT-4 leukemia 88%
active: CCRF-CEM leukemia 8.01%

COc1ccc(-c2c(NC(=O)Nc3ccc(Cl)c(C(F)(F)F)c3)cnn2-c2ccc(S(N)(=O)=O)cc2)cc1
inactive: HCT-15 colon 68.3% | HT29 colon 24.8% | SNB-75 CNS 65.7% | SNB-19 CNS 21.5% | U251 CNS 15.6% | SK-MEL-5 melanoma 27% | LOX IMVI melanoma 37.6% | SK-MEL-28 melanoma 42.2% | EKVX NSCLC 61.6% | SN12C renal 51.4% | UO-31 renal 50.9% | TK-10 renal 30.9% | ACHN renal 57.5% | A498 renal 26.8%
active: PC-3 prostate 9.52% | SK-MEL-2 melanoma -4.24% | CCRF-CEM leukemia 8.88% | MOLT-4 leukemia 1.8%

CC1=C[S+](c2ccccc2)c2cccc3cc4ccccc4c1c23 (centres undefined)
active: HCT-15 colon 7.56% | HT29 colon 0.469% | SNB-75 CNS -91.1% | SNB-19 CNS -93.6% | U251 CNS -81% | PC-3 prostate 1.38% | SK-MEL-5 melanoma -86.7% | LOX IMVI melanoma 8.36% | SK-MEL-2 melanoma -65.2% | EKVX NSCLC -1.91% | SN12C renal -60.2% | UO-31 renal -39.5% | TK-10 renal 2.15% | CCRF-CEM leukemia 4.35% | MOLT-4 leukemia -23.5%
inactive: SK-MEL-28 melanoma 11.5% | ACHN renal 15.3% | A498 renal 27.5%

Cc1[nH]n(C(=O)c2ccncc2)c(=O)c1N=Nc1ccc(S(=O)(=O)Nc2ccncn2)cc1
inactive: HCT-15 colon 112% | HT29 colon 109% | SNB-75 CNS 93.9% | SNB-19 CNS 105% | U251 CNS 105% | PC-3 prostate 100% | SK-MEL-5 melanoma 106% | LOX IMVI melanoma 93.6% | SK-MEL-28 melanoma 112% | SK-MEL-2 melanoma 116% | EKVX NSCLC 94.4% | SN12C renal 97% | UO-31 renal 85.1% | TK-10 renal 101% | ACHN renal 104% | A498 renal 111% | MOLT-4 leukemia 102%
active: CCRF-CEM leukemia -33.9%
